Laboratory results published in paper PMC11062922 (Nature Chemical Biology, 2023).
Where two headings read alike, the source gives them in different places.

What was measured:
Design in all cases: species or system human, MV4-11 + K-562 + COLO205 + SK-N-BE2 + OVCAR-8
MAPK14 = conditions: read-out: apparent Kd, n = 1
MAPKAPK2 = conditions: read-out: apparent Kd, n = 1
MERTK = conditions: read-out: apparent Kd; compound concentrations:100 nM and 1000 nM (sheet 'Samples'); n = 1
NQO2 = conditions: read-out: apparent Kd, n = 1
PBK = conditions: read-out: apparent Kd; compound concentrations: 100 nM and 1000 nM (sheet 'Samples'), CATDS: 1; n = 1
PDGFRB = conditions: read-out: apparent Kd; compound concentrations: 100 nM and 1000 nM (sheet 'Samples'), CATDS: 1; n = 1
NNT = conditions: read-out: apparent Kd; compound concentrations:100 nM and 1000 nM (sheet 'Samples'); n = 1
MAPK7 = conditions: read-out: apparent Kd; compound concentrations: 100 nM and 1000 nM (sheet 'Samples'), CATDS: 1; n = 1
NUAK2 = conditions: read-out: apparent Kd; compound concentrations:100 nM and 1000 nM (sheet 'Samples'); n = 1
PIK3CG = conditions: read-out: apparent Kd, n = 1
MTHFD1 = conditions: read-out: apparent Kd; compound concentrations: 100 nM and 1000 nM (sheet 'Samples'), CATDS: 0.41943372694081998; n = 1
TNK1 = conditions: read-out: apparent Kd; compound concentrations: 100 nM and 1000 nM (sheet 'Samples'), CATDS: 0.618875790720404; n = 1
NLK = conditions: read-out: apparent Kd, n = 1
PKM = conditions: read-out: apparent Kd; compound concentrations:100 nM and 1000 nM (sheet 'Samples'); n = 1
MDN1 = conditions: read-out: apparent Kd; compound concentrations: 100 nM and 1000 nM (sheet 'Samples'), CATDS: 0.24349694063925101; n = 1
PIK3C3 = conditions: read-out: apparent Kd, compound concentrations: 100 nM and 1000 nM (sheet 'Samples'), n = 1
RIOK2 = conditions: read-out: apparent Kd; compound concentrations: 100 nM and 1000 nM (sheet 'Samples'), CATDS: 0.23086501182720201; n = 1
TGFBR1 = conditions: read-out: apparent Kd; compound concentrations: 100 nM and 1000 nM (sheet 'Samples'), CATDS: 0.25129467412206702; n = 1
RIPK2 = conditions: read-out: apparent Kd, n = 1
RIPK3 = conditions: read-out: apparent Kd; compound concentrations: 100 nM and 1000 nM (sheet 'Samples'), CATDS: 0.12404115210191501; n = 1
STK16 = conditions: read-out: apparent Kd; compound concentrations: 100 nM and 1000 nM (sheet 'Samples'), CATDS: 0.11776221232306; n = 1
TESK2 = conditions: read-out: apparent Kd, compound concentrations: 100 nM and 1000 nM (sheet 'Samples'), n = 1
TGFBR2 = conditions: read-out: apparent Kd; compound concentrations: 100 nM and 1000 nM (sheet 'Samples'), CATDS: 0.16011510960484199; n = 1
PHKG2 = conditions: read-out: apparent Kd; compound concentrations:100 nM and 1000 nM (sheet 'Samples'); n = 1
PIM2 = conditions: read-out: apparent Kd; compound concentrations:100 nM and 1000 nM (sheet 'Samples'); n = 1
PIM3 = conditions: read-out: apparent Kd, n = 1
PKN3 = conditions: read-out: apparent Kd; compound concentrations:100 nM and 1000 nM (sheet 'Samples'); n = 1
PIK3CB = conditions: read-out: apparent Kd, compound concentrations: 100 nM and 1000 nM (sheet 'Samples'), n = 1
PDXK = conditions: read-out: apparent Kd; compound concentrations: 100 nM and 1000 nM (sheet 'Samples'), CATDS: 9.0064918958082996E-2; n = 1
PIK3CA = conditions: read-out: apparent Kd; compound concentrations: 100 nM and 1000 nM (sheet 'Samples'), CATDS: 0.29964038012822602; n = 1
PIK3CD = conditions: read-out: apparent Kd; compound concentrations: 100 nM and 1000 nM (sheet 'Samples'), CATDS: 0.86289624081171401; n = 1
PRKDC = conditions: read-out: apparent Kd; compound concentrations: 100 nM and 1000 nM (sheet 'Samples'), CATDS: 9.7121910991741403E-2; n = 1
[1] = compound concentrations: 100 nM and 1000 nM (sheet 'Samples'), CATDS: 1
[2] = compound concentrations:100 nM and 1000 nM (sheet 'Samples')

Structure (SMILES): OCCCNc1nccc(-c2c(-c3cccc(C(F)(F)F)c3)nn3cc(C(F)(F)F)ccc23)n1 [GW630813X]
- potency estimated from few doses (MAPK14; compound concentrations: 100 nM and 1000 nM (sheet 'Samples'), CATDS: 0.49980022483794101): 1060 nM
- potency estimated from few doses (MAPKAPK2; compound concentrations: 100 nM and 1000 nM (sheet 'Samples'), CATDS: 0.50019993493019099): 1060 nM

Structure (SMILES): CC(=O)N[C@@H](Cc1ccc(OP(=O)(O)O)cc1)C(=O)N[C@H]1CCC(=O)N2CCC[C@@H](C(=O)NC3CCc4ccccc43)N2C1=O (stereo partly shown) [RO0324438-000]
- potency estimated from few doses (MERTK): 1220 nM

Structure (SMILES): CCn1c(-c2nonc2N)nc2ccc(F)cc21 [GW785404X]
- potency estimated from few doses (NQO2; [1]): 339 nM

Structure (SMILES): Cl.Cn1c(=O)c(Oc2ccc(F)cc2F)cc2cnc(NCCS(C)(=O)=O)nc21 [RO3309294-001]
- potency estimated from few doses (MAPK14; [1]): 344 nM

Structure (SMILES): N#Cc1cccc(C(=O)c2cnn(-c3ccc(F)cc3)c2N)c1 [RO1153321-000]
- potency estimated from few doses (PBK): 1730 nM

Structure (SMILES): CC(=O)N1CCC(Nc2ncc3cc(Oc4ccc(F)cc4F)c(=O)n(C)c3n2)CC1 [RO5043011-000]
- potency estimated from few doses (MAPK14; compound concentrations: 100 nM and 1000 nM (sheet 'Samples'), CATDS: 0.40238945157455502): 40.9 nM
- potency estimated from few doses (MAPKAPK2; [2]): 14.2 nM

Structure (SMILES): COc1ccc(-c2coc3ncnc(N)c23)cc1 [GW642125X]
- potency estimated from few doses (PDGFRB): 1540 nM

Structure (SMILES): CS(=O)(=O)CCNCc1nc(-c2ccc3ncnc(Nc4ccc(OCc5ccccc5)c(Cl)c4)c3c2)cs1.CS(=O)(=O)CCNCc1nc(-c2ccc3ncnc(Nc4ccc(OCc5ccccc5)c(Cl)c4)c3c2)cs1.Cl.Cl [GW582764A]
- potency estimated from few doses (NNT): 2020 nM
- potency estimated from few doses (NQO2; [2]): 1880 nM

Structure (SMILES): CCOc1cc(C(=O)N2CCC(N3CCN(C)CC3)CC2)ccc1Nc1ncc2c(n1)N(C1CCCC1)c1ccccc1C(=O)N2C [ERK5-IN-1]
- potency estimated from few doses (MAPK7): 813 nM

Structure (SMILES): COc1ccc(NC(=O)c2ccc(-c3cc(-c4nnc(C)o4)ccc3C)cc2)cc1 [GW595885X]
- potency estimated from few doses (NUAK2): 1230 nM
- potency estimated from few doses (PIK3CG; [2]): 1410 nM

Structure (SMILES): Cc1cc(NCC(c2ccccc2)c2ccccc2)nc(NCc2ccc(C(F)(F)F)cc2)n1 [GW497681X]
- potency estimated from few doses (MTHFD1): 2040 nM
- potency estimated from few doses (TNK1): 909 nM

Structure (SMILES): O=C(Nc1n[nH]c2cc(-c3cccc(F)c3)ccc12)C1CC1 [SB-735464]
- potency estimated from few doses (NLK; [2]): 1810 nM
- potency estimated from few doses (PKM): 2130 nM

Structure (SMILES): Nc1nc(-c2nccs2)c(-c2ccnc3ccccc23)s1 [GW693542X]
- potency estimated from few doses (MDN1): 1860 nM
- potency estimated from few doses (PIK3C3; CATDS: 0.27915457125427801): 1430 nM
- potency estimated from few doses (RIOK2): 2090 nM
- potency estimated from few doses (TGFBR1): 1750 nM

Structure (SMILES): Cc1cc(-c2cnc(N)c3c(-c4ccc5scnc5c4)csc23)n(C)n1 [GSK843]
- potency estimated from few doses (NLK; compound concentrations: 100 nM and 1000 nM (sheet 'Samples'), CATDS: 0.25956792289458103): 168 nM
- potency estimated from few doses (RIPK2; compound concentrations: 100 nM and 1000 nM (sheet 'Samples'), CATDS: 0.78129176750212304): 15.6 nM
- potency estimated from few doses (RIPK3): 1430 nM
- potency estimated from few doses (STK16): 1750 nM
- potency estimated from few doses (TESK2; CATDS: 0.123939134013601): 1430 nM
- potency estimated from few doses (TGFBR2): 616 nM

Structure (SMILES): COc1cccc(-c2nc(-c3ccccc3)[nH]c2-c2ccncc2)c1 [SB-610250]
- potency estimated from few doses (MAPK14; [2]): 1050 nM
- potency estimated from few doses (MAPKAPK2; [2]): 1480 nM
- potency estimated from few doses (NQO2; [2]): 131 nM
- potency estimated from few doses (PHKG2): 2340 nM
- potency estimated from few doses (PIM2): 1940 nM
- potency estimated from few doses (PIM3; [2]): 1430 nM
- potency estimated from few doses (PKN3): 1320 nM
- potency estimated from few doses (RIPK2; [2]): 204 nM

Structure (SMILES): Cc1cc(-c2ccc3c(c2)CC[C@@H](N[C@@H](C)c2ccccc2)C3)cnc1N.Cc1cc(-c2ccc3c(c2)CC[C@@H](N[C@@H](C)c2ccccc2)C3)cnc1N.Cl.Cl [GW412617A]
- potency estimated from few doses (PIM3; compound concentrations: 100 nM and 1000 nM (sheet 'Samples'), CATDS: 0.55054057410094004): 1020 nM
- potency estimated from few doses (TESK2; CATDS: 0.45795860987145298): 1470 nM

Structure (SMILES): Cc1nn2c(=O)cc(N3CCO[C@H](C)C3)nc2n1Cc1cccc(Cl)c1Cl [GSK2373693A]
- potency estimated from few doses (PIK3CB; CATDS: 1): 11.8 nM

Structure (SMILES): COc1ncc(-c2cc(-c3ncc(CN4C[C@@H](C)O[C@@H](C)C4)o3)c3cn[nH]c3c2)cc1NS(C)(=O)=O [GSK2292767]
- potency estimated from few doses (PDXK): 779 nM
- potency estimated from few doses (PIK3C3; CATDS: 0.16198268418526299): 70.7 nM
- potency estimated from few doses (PIK3CA): 9.18 nM
- potency estimated from few doses (PIK3CB; CATDS: 0.10653178363766699): 335 nM
- potency estimated from few doses (PIK3CD): 0.614 nM
- potency estimated from few doses (PIK3CG; compound concentrations: 100 nM and 1000 nM (sheet 'Samples'), CATDS: 0.13255621983520199): 142 nM
- potency estimated from few doses (PRKDC): 515 nM
